# SNCA expr inhib: Primary qHTS assay for inhibitors of alpha-synuclein gene (SNCA) expression. 0.17% of 140,000 active. HEK-293 SNCA-luciferase knock-in, luminescence, 24 h. Potency, µM (series often up to 57.2 µM), without a hit: at the top dose activity change, negative = inhibition, usual class: inhibitors;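 further: potency means the concentration at half of the fitted maximal effect; plate controls were DMSO cells for no effect and cell-free wells for full effect; nearly all actives have a fitted effect of over 45% in size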
# IP6K1 inh: Primary qHTS assay for small molecule inhibitors of Inositol hexaphosphate kinase 1 (IP6K1); Inositol hexakisphosphate kinase 1 (Homo sapiens), Q92551; IP6K1 kinase, ADP-Glo luminescence, 2 h; stronger effect = lower value; activity change, % (series mostly up to about 58 µM); 0.81% of 140,000 active; AID 1645851, 2021; in the data active means activity change below about -25%; further: on the % scale 0 is the no-effect control and ±100 the full control effect
#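 ADP-Glo luminescence measures ADP made by human IP6K1 during a 2 h RT reaction with ATP/IP6 (mix at 1.3 mM/130 uM); top library doses 57.5 and 19.1 uM final.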
# SNCA viab count: GF-AFC viability counterscreen for inhibitors of alpha-synuclein gene (SNCA) expression. 0.12% of 150,000 active. Potency, µM (highest dose often 57.1 µM), without a hit: at the highest dose activity change, negative = cytotoxicity, hits mostly cytotoxic. HEK-293-SNCA-luc viability, GF-AFC fluorescence, 24 h. AID 1671193, 2021;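 further: potency means the concentration at half of the fitted maximal effect; 0% = DMSO-treated cells and -100% = medium-only wells without cells; nearly all actives have a fitted effect of over 30% in size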
#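 Cytotoxicity counterscreen: after 24 h compound treatment of genome-edited SNCA-luciferase HEK-293 cells, live-cell protease substrate GF-AFC read by fluorescence after 30 min; activity scaled between DMSO (0%) and medium-only (-100%), curves Hill-fitted.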
# KDM5B inhibitor: Primary screen for KDM5B Histone Demethylases FDH-coupled qHTS; Lysine-specific demethylase 5B (Homo sapiens), Q9UGL1; KDM5B demethylase, FDH-coupled NADH fluorescence (FDH is formaldehyde dehydrogenase); Potency, µM (titrated, usually from 57.7 µM), actives largely listed as inhibitors; 2.6% of 220,000 active; AID 1347165, 2019; further: potency means the concentration at half of the fitted maximal effect; 0% is about no effect; nearly all actives have a fitted effect of over 70% in size
# Target sequence (Q9UGL1 whole entry, looked up): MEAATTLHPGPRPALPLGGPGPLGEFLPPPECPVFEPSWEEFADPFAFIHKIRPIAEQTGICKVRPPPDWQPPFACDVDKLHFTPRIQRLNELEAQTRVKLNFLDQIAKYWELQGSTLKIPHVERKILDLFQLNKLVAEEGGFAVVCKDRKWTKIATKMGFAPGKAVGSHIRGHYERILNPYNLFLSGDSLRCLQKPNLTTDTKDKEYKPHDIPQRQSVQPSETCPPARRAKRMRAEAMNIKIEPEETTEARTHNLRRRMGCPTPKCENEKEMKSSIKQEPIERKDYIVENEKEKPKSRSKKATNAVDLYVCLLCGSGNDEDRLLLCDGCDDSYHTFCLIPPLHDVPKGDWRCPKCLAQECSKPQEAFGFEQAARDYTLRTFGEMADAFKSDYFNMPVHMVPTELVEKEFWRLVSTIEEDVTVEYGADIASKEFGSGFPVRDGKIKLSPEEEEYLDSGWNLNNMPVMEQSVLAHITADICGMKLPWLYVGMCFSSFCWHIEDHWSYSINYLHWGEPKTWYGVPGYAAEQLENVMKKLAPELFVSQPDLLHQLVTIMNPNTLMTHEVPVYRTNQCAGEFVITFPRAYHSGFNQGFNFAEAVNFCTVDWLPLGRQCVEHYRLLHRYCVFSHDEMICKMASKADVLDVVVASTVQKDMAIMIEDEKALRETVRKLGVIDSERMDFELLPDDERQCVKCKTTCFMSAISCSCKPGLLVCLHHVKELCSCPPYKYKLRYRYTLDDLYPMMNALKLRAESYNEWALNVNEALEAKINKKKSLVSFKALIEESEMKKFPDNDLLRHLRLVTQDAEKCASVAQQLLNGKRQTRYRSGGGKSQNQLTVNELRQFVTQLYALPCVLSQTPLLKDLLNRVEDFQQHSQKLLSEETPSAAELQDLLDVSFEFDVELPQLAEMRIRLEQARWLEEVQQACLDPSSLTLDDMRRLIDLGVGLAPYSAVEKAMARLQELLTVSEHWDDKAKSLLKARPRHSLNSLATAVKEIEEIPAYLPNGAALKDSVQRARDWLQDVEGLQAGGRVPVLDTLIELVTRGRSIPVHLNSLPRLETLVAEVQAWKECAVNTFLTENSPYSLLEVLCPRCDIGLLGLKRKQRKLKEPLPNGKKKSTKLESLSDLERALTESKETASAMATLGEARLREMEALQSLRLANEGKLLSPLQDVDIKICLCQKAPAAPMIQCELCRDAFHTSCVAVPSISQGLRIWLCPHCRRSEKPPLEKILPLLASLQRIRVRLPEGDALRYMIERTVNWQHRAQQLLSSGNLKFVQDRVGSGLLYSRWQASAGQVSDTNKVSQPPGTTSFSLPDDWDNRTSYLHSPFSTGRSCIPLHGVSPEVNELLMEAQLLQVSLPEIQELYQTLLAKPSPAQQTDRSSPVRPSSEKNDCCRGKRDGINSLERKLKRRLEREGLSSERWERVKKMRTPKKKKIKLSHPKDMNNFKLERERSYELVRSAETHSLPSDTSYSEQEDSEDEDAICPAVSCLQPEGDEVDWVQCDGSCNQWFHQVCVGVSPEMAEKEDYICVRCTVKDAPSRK
#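 Compound dilutions met 200 nM (final) KDM5BΔAP for 10 min at room temperature before substrate addition. The substrate mix held 12.5 µM H3K4me3 with cofactors 25 µM α-ketoglutarate and 50 µM Fe²⁺. NADH signal gain over 30 min defined activity.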
# IP6K1 inh cnf: Confirmatory qHTS assay for small molecule inhibitors of Inositol hexaphosphate kinase 1 (IP6K1) | recombinant IP6K1 kinase, ADP-Glo luminescence, 2 h | Potency, µM (doses to about 49 µM), inactives show at the top dose activity change, negative = inhibition, usual class: inhibitors | 13% of 1,200 active | AID 1645852, 2021 | shares compounds with IP6K1 inh; further: potency means the concentration at half of the fitted maximal effect; on the % scale 0 is the no-effect control and ±100 the full control effect; nearly all actives have a fitted effect of over 65% in size
# Active calls of the source: *; i = inactive; u = inconclusive; x = no result given; [ ] = another dose, or the depositor's remark. In the library only some 3% were active in any assay of this set; here they are far more common. Unless noted, the call rests on the fitted dose curve; in most records, active means well fitted curve in the direction sought with a large enough effect; inconclusive means small, poorly fitted or top-dose-only effect, or another doubt; inactive means no such curve, though single readings can be large; an effect the other way counts as inactive or inconclusive.
SMILES,SNCA expr inhib,IP6K1 inh,SNCA viab count,KDM5B inhibitor,IP6K1 inh cnf
COc1ccc2c(c1)CCN=C2C[C@H]1CN(C(=O)c2cccc(F)c2)CC[C@H]1CC(=O)O,2%,10,-3%,u,x
O=C(c1ccc(C(F)(F)F)cc1)N1CCCN(c2ccnc3ccnn23)CC1,-23%,4,-6%,x,x
Cc1ccc(NC(=O)CCCn2nc(C)c3c(C)n(-c4ccccc4)nc3c2=O)cc1Cl,38%,20,10%,i,x
Cc1cccc(NC(=O)Cn2nnc(C(=O)Nc3ccc(F)c(Cl)c3)c2N)c1,3%,-34*,-13%,i,-17%
COCC1CN(C)CC12CCN(Cc1cnn(C(C)C)c1)CC2 (stereo unspecified),-21%,-3,-7%,u,x
CCc1cccc(NC(=O)c2cc(-c3ccc[nH]3)n[nH]2)c1,32%,-30*,4%,i,9.2µM*
COc1cc(NC(=O)Cn2c(=O)nc(-c3ccccc3F)c3cc(Cl)ccc32)cc(OC)c1,u,-28*,u,i,u
O=S(=O)(c1ccc(Cl)cc1)c1nc(-c2cccs2)oc1N1CCCCC1,33%,-27*,7%,u,13%
Cn1cc([C@@H](NC(=O)c2cc(=O)n(-c3ccccc3)[nH]2)C2CC(O)C2)cn1 (stereo partly specified),-14%,8,3%,i,x
Cc1ccc(C(=O)Nc2ccc3oc(-c4cccnc4)nc3c2)c(Cl)c1,20%,-30*,-1%,u,u
Cc1nn(-c2ccccc2)c2c1C(C1CC1)N(C1CCN(C(=O)c3ccccc3F)C1)C2=O (stereo unspecified),x,0,x,x,x
COc1ccccc1Nc1ccnc(N2CCCC(C(=O)NCc3ccc(F)cc3)C2)n1 (stereo unspecified),u,5,1%[12.5 µM],x,x
NC(=O)c1ccc(-c2ncc3cnc(-c4cccc(F)c4)cn23)cc1,-7%[87.6 µM],-12,2%[87.6 µM],u,x
C[C@@H]1COC(Nc2ccc3ncnc(Nc4ccc(OCc5nccs5)c(Cl)c4)c3c2)=N1,-17%,-34*,u,x,u
O=C(NCC(F)F)C1CCCCN1Cc1ccc(-c2cccs2)cc1 (stereo unspecified),44%,-10,-6%[12.5 µM],x,x
CCOC(=O)c1ccc(NC(=O)c2csc3c2CCCC3)cc1,91%,-33*,0%,u,u
CN(Cc1ccccc1)C(=O)c1ccc(S(=O)(=O)Nc2ccccc2)cc1,x,x,x,x,-9%
CCCC(=O)c1cc(O)c(O)cc1O,30%,-96*,-14%,x,u
O=C(Cc1ccc(F)cc1)Nc1cc(-c2ccncc2)nn1-c1ccccc1,-16%,-7,2%,x,x
O=C(NOCC1CC1)c1ccc(F)c(F)c1Nc1ccc(I)cc1Cl,-33%,11,-21%,x,-14%
CC(C)Cn1c(=O)c(C(=O)NCCCc2ccccc2)nc2cccnc21,-4%,16,-4%,x,x
O=C(Oc1ccccc1F)c1nc(SCc2ccccc2F)ncc1Cl,6%,-33*,9%,u,-19%
Cc1ccc(NC(=O)c2cc(-c3ccc[nH]3)n[nH]2)cc1,43%,4,8%,i,-20%
NC(=O)c1cnc(N[C@@H]2CCCC[C@H]2N)nc1Nc1cccc(-n2nccn2)c1,x,-17,u,x,u
O=C(Nc1ccc(Cl)cc1)N1CCC(CN2CCCC2)CC1,-17%,25,-3%,u,x
SMILES,SNCA expr inhib,IP6K1 inh,SNCA viab count,KDM5B inhibitor,IP6K1 inh cnf
O=C(Nc1ccc2oc(-c3cccnc3)nc2c1)c1ccccc1F,55%,-30*,14%,u,u
COc1cc2ncnc(Nc3cccc(Br)c3)c2cc1OC,44%,x,5%,x,u
O=C(CNC(=O)c1ccc(-c2cccc(C(F)(F)F)c2)cc1)NCCc1ccc(F)cc1,-9%,4,-3%[12.5 µM],x,x
Cc1cc(Nc2nc(NC(C)c3ccc(F)cc3)c(C#N)cc2F)n[nH]1 (stereo unspecified),x,x,x,x,-9%
CN(Cc1nc(-c2ccncc2)no1)C1CCC2(CCNCC2)CC1,-17%,-41*,2%,i,2%
CN1CC2(CCCN(Cc3cc4ccccc4o3)C2)OC1=O (stereo unspecified),-22%,33,-1%,i,x
O=C(CCn1cncn1)N1CCC(c2nccn2Cc2cccnc2)CC1,28%,-38*,14%,i,-16%
CSc1ccc(CCNC(=O)c2cnc3c(C)cccn3c2=O)cc1,31%,-29*,13%,i,-21%
Cc1nn(-c2ccccc2)c2c1C(C(C)C)N(C1CN(C(=O)c3ccc(Cl)cc3)C1)C2=O (stereo unspecified),x,15,x,x,x
NC(=O)Cc1c[nH]c2ncc(-c3cccc(C(F)(F)F)c3)cc12,-10%[87.6 µM],-32*,4%[87.6 µM],u,u
CC(C)(C)C(=O)NC1CCCN(c2ccc3nnc(-c4ccccc4)n3n2)C1 (stereo unspecified),x,7,x,x,x
Cc1noc(C)c1[S+](=O)([O-])N1CCC(C(=O)N2CCC3(CC2)CC(=O)Nc2ccccc2O3)CC1,-1%,25,-13%,x,x
Cc1oc(-c2ccccc2)nc1CC(=O)NCCc1cccc(F)c1,x,x,x,i,x
CC(C)c1ccc(CC(=O)N2CCCc3ncc(C(=O)Nc4ccccn4)cc32)cc1,-6%[87.6 µM],-1,u,i,x
CCN(CCCNC(=O)c1cc(Nc2ccc(OC)cc2OC)nc2ccccc12)c1cccc(C)c1,3%,-36*,-4%,u,-2%
O=C(c1ccccc1)n1nc(-c2ccco2)nc1NCc1ccccc1Cl,68%,-31*,5%,u,-22%
Cc1noc(C)c1-c1cc2cc(CN(C)C)oc2c(NCCOc2ccccc2)n1,0%[87.6 µM],-18,u,u,x
CCN(CC)c1ccc(CNC(=O)c2ccc3c(c2)n(C)c(=O)c2ccnn23)cc1,17%,15,-2%,u,x
O=C(O)c1cc(-c2ccccc2CO)cc(S(=O)(=O)N2CCCCCC2)c1,2%,-30*,-2%,i,-16%
NC(=O)Cc1c[nH]c2ncc(-c3cccc(O)c3)cc12,-23%[87.6 µM],-38*,-4%[87.6 µM],u,u
O=C(NCc1cccnc1)C1CCN(c2ccnc3ccnn23)CC1,-7%[87.6 µM],-8,1%[87.6 µM],x,x
CCOc1ccc2c(n1)CCN(C(=O)Cc1cccc(OC)c1)C2,48%,-26*,3%[12.5 µM],i,-23%
COCC(=O)Nc1cccc(-c2nc3cccnc3s2)c1,120%,-27*,6%,u,u
O=C(CNC(=O)c1cccc(-c2ccc(C(F)(F)F)cc2)c1)NCCc1ccc(F)cc1,-14%,0,8%[12.5 µM],x,x
COc1ccc(-c2noc([C@@H]3C[C@@H](O)CN3Cc3ccc(S(C)(=O)=O)cc3)n2)cc1,142%[87.6 µM],-4,-9%[87.6 µM],u,x
Cc1ccc(S(=O)(=O)N2CCN(Cc3ccccc3Cl)CC2)cc1,22%,-56*,-6%,u,-8%
